In PubChem BioAssay AID1159569 (Broad Institute, 2015) one finds outcome data, which are given here for 30 compounds.

Potency and affinity values are given separately. Results filed as inconclusive are left out. Where a call stands in place of a potency, no number is given. Active and inactive are the calls of the source. How the calls were made is not given here.

The nature of the test: HepG2 cell cytotoxicity, dose response, cytotoxicity control, plate reader, dry powder samples (AID 1159569). Particulars: HepG2 cytotoxicity counterscreen; series mostly up to 50 µM. For orientation: A counterscreen serves to expose hits that act by an unwanted route or on another target.
In the case of `Cc1ccc(S(=O)(=O)N(C)C[C@H]2OCc3ccccc3-c3c(n(C)c4ccccc34)C(=O)N([C@@H](C)CO)C[C@@H]2C)cc1`, the compound was called inactive. Take `CC(C)NC(=O)Nc1ccc2c(c1)C(=O)N(C)[C@H]1CC[C@H](CC(=O)Nc3ccccc3)O[C@H]1CO2`: the outcome was inactive. Take `COc1ccc(C#Cc2ccc3c(c2)O[C@@H](CN(C)S(=O)(=O)c2ccccc2F)[C@@H](C)CN([C@@H](C)CO)S3(=O)=O)cc1`: the compound was classed as inactive. As for `CCC(=O)N1CCC2(CC1)CN(S(=O)(=O)c1ccccc1)[C@@H](CO)c1[nH]c3cc(OC)ccc3c12`, the result was inactive. With `CO[C@@H]1CN(C)C(=O)c2ccc(NC(=O)Nc3ccccc3F)cc2OC[C@@H](C)N(Cc2ccccc2F)C[C@H]1C` the entry was “inactive”. For `COc1ccc(S(=O)(=O)Nc2ccc3c(c2)CC(=O)N([C@@H](C)CO)C[C@H](C)[C@H](CN(C)S(=O)(=O)c2ccc(C)cc2)O3)cc1`, the outcome was inactive. With `C/C=C/c1ccc2c(c1)[C@H]1[C@H](CCN1S(=O)(=O)c1ccccc1C)[C@@H](CO)N2` the entry was “inactive”. Take `COc1ccc(-c2ccccc2[C@H]2[C@@H](C#N)N(C(=O)NC(C)C)[C@H]2CO)cc1`: the result was inactive. In the case of `O=C(Nc1ccccc1)N1CCCCN2[C@H](CO)[C@H](c3ccc(C#Cc4cccnc4)cc3)[C@@H]2C1`, the compound was called inactive. With `COc1ccc(C#Cc2ccc3c(c2)O[C@@H](CN(C)C(=O)Nc2cccc(OC)c2)[C@@H](C)CN([C@H](C)CO)S3(=O)=O)cc1`, the compound was classed as inactive.

`C[C@H]1CN([C@@H](C)CO)C(=O)c2cc(NC(=O)Nc3ccc(C(F)(F)F)cc3)ccc2O[C@@H]1CN(C)C(=O)Nc1cccc2ccccc12`: the outcome was inactive.

Consider `C[C@@H]1CN([C@H](C)CO)C(=O)c2cccc(NC(=O)Nc3cccc4ccccc34)c2O[C@@H]1CN(C)C(=O)Nc1ccc(C(F)(F)F)cc1`, for which the outcome was inactive. `COc1ccc2c3c(n(C)c2c1)[C@@H](CO)N(C(=O)c1ccc(F)cc1)CC31CCN(C(=O)Nc2ccc(F)cc2)CC1`: the compound was called inactive. In the case of `COc1ccc2c3c([nH]c2c1)[C@H](CO)NCC31CCN(C(=O)Nc2ccc3c(c2)OCO3)CC1`, the outcome was inactive. As to `C[C@@H]1CN([C@@H](C)CO)C(=O)c2cccc(NC(=O)c3ccc(-c4nccs4)cc3)c2O[C@H]1CN(C)Cc1ccc(Cl)c(Cl)c1`, the result was inactive. `OC[C@H]1CC[C@@H]2O[C@H](CCc3ccc(C#CCc4ccccc4)cc3)[C@H](n3cc(-c4ccccc4)nn3)C[C@@H]2O1`: the compound was called inactive. With `COc1ccc(NC(=O)N2CC3(C2)CN(C(=O)C2CCC2)[C@H](CO)c2c3c3ccc(OC)cc3n2C)cc1` the entry was “inactive”; with `O=C(c1ccc(F)cc1)N1CC(=O)N2[C@H](C1)[C@@H](c1ccc(-c3cccnc3)cc1)[C@@H]2CO`, “inactive”; with `COc1ccc2c3c(n(C)c2c1)[C@@H](CO)N(C(=O)C1CC1)CC31CCN(C(=O)Nc2cccc(F)c2)CC1`, “inactive”.

In the case of `COc1ccc(S(=O)(=O)Nc2ccc3c(c2)CC(=O)N([C@H](C)CO)C[C@H](C)[C@H](CN(C)S(=O)(=O)c2ccc(C)cc2)O3)cc1`, the call was inactive. As for `COc1ccccc1S(=O)(=O)N(C)C[C@H]1OCc2ccccc2-c2c(n(C)c3ccccc23)C(=O)N([C@@H](C)CO)C[C@@H]1C`, the result was inactive.

Take `CCCNC(=O)c1cc2c(c(-c3cccc(-c4cc5ccccc5o4)c3)n1)[C@H](CCO)N(C(=O)NC(C)C)C2`: the compound was called inactive. As for `C[C@@H]1CN([C@@H](C)CO)C(=O)c2cccc(NC(=O)c3nc4ccccc4s3)c2O[C@H]1CN(C)C(=O)NC1CCCCC1`, the call was inactive.

With `COc1ccc(NC(=O)N2CCC3(CC2)CN(C(=O)C2CCC2)[C@H](CO)c2c3c3ccc(OC)cc3n2C)cc1`, the call was inactive. In the case of `COc1cccc(C#Cc2cnc3c(c2)C(=O)N([C@@H](C)CO)C[C@H](C)[C@@H](CN(C)C(=O)C2CCCCC2)O3)c1`, the outcome was inactive. For `COc1cccc(C#Cc2ccc([C@H]3[C@@H](CO)N(C(=O)C4CCC4)[C@H]3C#N)cc2)c1`, the call was inactive.

Take `Cc1ccccc1-c1ccccc1[C@H]1[C@@H](C#N)N(C(=O)c2ccccc2)[C@@H]1CO`: the compound was classed as inactive. With `COc1ccc(-c2ccccc2[C@H]2[C@@H](C#N)N(C(=O)C3CCCC3)[C@@H]2CO)cc1`, the compound was called inactive. Turning to `O=C(c1ccncc1)N1CC(=O)N2[C@H](C1)[C@@H](c1ccc(-c3cccnc3)cc1)[C@@H]2CO`, the result was inactive. Regarding `CCCC#Cc1ccc2c(c1)O[C@H](CN(C)C(=O)Nc1ccc(OC)cc1)[C@H](C)CN([C@H](C)CO)S2(=O)=O`, the call was inactive.
